Data published in the supplement of paper PMC12282887.
± gives the standard deviation of the averaged measurements.

Tested on: E. coli BW25113 marRABp lux reporter
Assay: promoter activity interaction Z-score (Lux/OD deviation from empty-vector control); higher = stronger promoter induction by the compound
Experimental: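 E. coli BW25113 (wild type or ΔmarA/ΔsoxS/Δrob) carrying pTU175 luxCDABE promoter reporters was grown in LB in 384-well plates at 37°C with each of 94 compounds at 4 two-fold concentrations, in biological duplicates. Luminescence and OD600 were read every 30 min for 12 h and integrated as AUC over 8 h (0-8 h WT, 1-9 h mutants). Lux AUC was divided by OD AUC; the interaction score is the residual of a Huber robust fit of each promoter against the empty-vector control, then Z-transformed per promoter.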

## Cc1cc(NS(=O)(=O)c2ccc(N)cc2)no1 [Sulfamethoxazole]
3.2 µg/ml, genetic background: wild type
  promoter activity interaction Z-score: 0.00674 ± 0.34
3.2 µg/ml, genetic background: ΔmarA
  promoter activity interaction Z-score: 0.0321 ± 0.081
3.2 µg/ml, genetic background: Δrob
  promoter activity interaction Z-score: 0.113 ± 0.29
3.2 µg/ml, genetic background: ΔsoxS
  promoter activity interaction Z-score: -0.135 ± 0.18
6.3 µg/ml, genetic background: wild type
  promoter activity interaction Z-score: 0.078 ± 0.084
6.3 µg/ml, genetic background: ΔmarA
  promoter activity interaction Z-score: 0.138 ± 0.34
6.3 µg/ml, genetic background: Δrob
  promoter activity interaction Z-score: 0.302 ± 0.037
6.3 µg/ml, genetic background: ΔsoxS
  promoter activity interaction Z-score: 0.0733 ± 0.34
12.7 µg/ml, genetic background: wild type
  promoter activity interaction Z-score: 0.411 ± 0.27
12.7 µg/ml, genetic background: ΔmarA
  promoter activity interaction Z-score: 0.542 ± 0.015
12.7 µg/ml, genetic background: Δrob
  promoter activity interaction Z-score: 0.6901 ± 0.0031
12.7 µg/ml, genetic background: ΔsoxS
  promoter activity interaction Z-score: 0.275 ± 0.14
25.3 µg/ml, genetic background: wild type
  promoter activity interaction Z-score: 0.782 ± 0.098
25.3 µg/ml, genetic background: ΔmarA
  promoter activity interaction Z-score: 1.15 ± 0.06
25.3 µg/ml, genetic background: Δrob
  promoter activity interaction Z-score: 1.2 ± 0.13
25.3 µg/ml, genetic background: ΔsoxS
  promoter activity interaction Z-score: 1.31 ± 0.61

## C[C@]12CCC(=O)C=C1CC[C@@H]1[C@@H]2[C@@H](O)C[C@@]2(C)[C@H]1CC[C@]2(O)C(=O)CO [Hydrocortisone]
22.7 µg/ml, genetic background: wild type
  promoter activity interaction Z-score: -0.21 ± 0.0069
22.7 µg/ml, genetic background: ΔmarA
  promoter activity interaction Z-score: -0.342 ± 0.029
22.7 µg/ml, genetic background: Δrob
  promoter activity interaction Z-score: -0.0926 ± 0.12
22.7 µg/ml, genetic background: ΔsoxS
  promoter activity interaction Z-score: -0.27 ± 0.066
45.3 µg/ml, genetic background: wild type
  promoter activity interaction Z-score: -0.258 ± 0.11
45.3 µg/ml, genetic background: ΔmarA
  promoter activity interaction Z-score: -0.377 ± 0.024
45.3 µg/ml, genetic background: Δrob
  promoter activity interaction Z-score: -0.12 ± 0.044
45.3 µg/ml, genetic background: ΔsoxS
  promoter activity interaction Z-score: -0.15 ± 0.019
90.6 µg/ml, genetic background: wild type
  promoter activity interaction Z-score: -0.225 ± 0.18
90.6 µg/ml, genetic background: ΔmarA
  promoter activity interaction Z-score: -0.395 ± 0.011
90.6 µg/ml, genetic background: Δrob
  promoter activity interaction Z-score: -0.23 ± 0.18
90.6 µg/ml, genetic background: ΔsoxS
  promoter activity interaction Z-score: -0.551 ± 0.19
181.2 µg/ml, genetic background: wild type
  promoter activity interaction Z-score: -0.465 ± 0.21
181.2 µg/ml, genetic background: ΔmarA
  promoter activity interaction Z-score: -0.467 ± 0.023
181.2 µg/ml, genetic background: Δrob
  promoter activity interaction Z-score: -0.34 ± 0.16
181.2 µg/ml, genetic background: ΔsoxS
  promoter activity interaction Z-score: -0.371 ± 0.24
